Sampled rows, rich in hits. Any-hit rate of the full collection: about 1.6%.
PrP UTR inh: inhibition of PrP 5' UTR reporter expression; AID 488862, 2010; cell-based PrP 5' UTR mRNA reporter, plate reader; inhibition, % (concentration not given with the values); 340,000 compounds, 0.35% hits; in the data active means inhibition above about 52%; further: 0 = median of the neutral control wells
SARS 3CLpro inh-1: SARS-CoV 3CLpro protease inhibitors, primary screen, biochemical, quenched FRET; Replicase polyprotein 1ab (Severe acute respiratory syndrome coronavirus), P0C6X7; inhibition, % at 6 µM; 290,000 compounds, 0.14% hits; recombinant SARS-CoV 3CLpro, quenched FRET peptide cleavage; in the data active means inhibition above about 12%
BH1578 lux ind: inducers of Vibrio cholerae quorum light production without autoinducers, primary screen, BH1578 luxS cqsA deficient, single point. 350,000 compounds, 0.16% hits. AID 588436, 2011. V. cholerae BH1578 lux reporter, luminescence, 6 h. activation, % at 18.7 µM; in the data active means activation mostly above about 9.7%, no sharp cut-off
PfHsp40 yeast: rescue of yeast from PfHsp40 toxicity, primary screen, S. cerevisiae, ATP luminescence. S. cerevisiae expressing PfHsp40, growth rescue. growth rescue, % at 12.5 µM. 340,000 compounds, 0.68% hits; in the data active means growth rescue above about 28%, passing the limit was not always enough;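 further: yeast W303a lacking pdr1 and pdr3 grown in galactose medium; growth measured after three days at 30 °C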
PriA SSB inh: inhibitors of Klebsiella pneumoniae PriA binding to SSB C-terminal tail, primary screen, biochemical, AlphaScreen. AID 1272365, 2023. 430,000 compounds, 0.6% hits. inhibition, % at 33 µM. AlphaScreen SSBct-PriA binding, biotinylated peptide. PriA–SSB C-terminal tail interaction (Klebsiella pneumoniae); in the data active means inhibition mostly above about 37%, no sharp cut-off; inactive means mostly below about 20%;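 further: plate controls were negative control peptide for no effect and reference peptide for full effect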
PrPC surface inh: inhibitors of human cell surface prion protein PrPC, primary screen, cell-based, TR-FRET; inhibition, % at 13.8 µM; 370,000 compounds, 0.43% hits; TR-FRET read-out; Major prion protein (Homo sapiens), P04156; in the data active means inhibition above about 24%; further: 0% = median of the test wells and 100% = reference compound wells
SARS 3CLpro inh-2: confirmation of SARS coronavirus 3C-like protease inhibitors, retest, confirmation, biochemical | shares compounds with SARS 3CLpro inh-1 | QFRET protease activity assay, 3CLpro | inhibition, % at 6 µM | 380 compounds, 36% hits; in the data active means inhibition above about 13%
Numbers without * were called inactive; i = inactive; · = no result given.

SMILES	PrP UTR inh	SARS 3CLpro inh-1	BH1578 lux ind	PfHsp40 yeast	PriA SSB inh	PrPC surface inh	SARS 3CLpro inh-2
CC(C)Oc1cc(NC(=O)CSCC(=O)Nc2cccc(C(F)(F)F)c2)c(Cl)cc1Cl	-35	17*	i	6	-12	10	1
C(=N\Nc1nc(-c2ccccn2)nc2ccccc12)/c1ccccc1	·	-1	·	·	·	·	·
Cc1nn(Cc2ccccc2Cl)c2sc(C(=O)NC(C)(C)C)cc12	4	1	1	2	-10	7	·
CNC(=O)N(O)C1N(/N=C/c2cccs2)C(=S)SC1(C)C (stereo unspecified)	-6	13*	-2	0	i	-3	2
O=C(O)c1cccc(NC(=S)NC(=O)C(c2ccccc2)c2ccccc2)c1	-13	14*	-1	1	-5	-4	8
COc1ccc(-c2c(C#N)c(SCc3ccc4c(c3)OCO4)nc3c2C(=O)CC(C)(C)C3)cc1	·	·	·	·	-12	·	·
COc1cccc(-n2nc(C(N)=O)c(O)cc2=O)c1	-11	4	0	-1	-3	-1	·
Cc1cc(NC(=O)C2CN(S(C)(=O)=O)C2)ccc1Br	·	·	·	·	5	·	·
Cc1ccc(C(=O)NC(C#N)=C(Cl)Cl)cc1	·	13*	·	·	-5	16	1
O=C(Oc1ccc2cccc(OC(=O)N3CCOCC3)c2c1)N1CCOCC1	-6	13*	-3	0	-6	1	-1
O=C(Cn1nnc2ccccc21)c1ccc(Br)cc1	-15	57*	i	1	-8	2	55*
COc1ccc(NC(=O)c2ccc3c(=O)n(-c4ccc(OC)cc4OC)c(=S)[nH]c3c2)cc1	-5	14*	i	-2	6	18	-4
COc1ccc(OC)c2sc(N(CC3CCCO3)C(=O)C3CCCC3)nc12 (stereo unspecified)	·	·	·	·	-10	·	·
Cc1ccc(C(=O)Oc2ccc3c(c2)ncn3C)cc1	-87	22*	i	1	-7	-9	31*
Cc1ccccc1Nc1nnc(SCC(=O)Nc2ncc(C(F)(F)F)cc2Cl)s1	-16	20*	-2	1	0	-3	-4
CN1CCSc2ccc(C(=O)NCc3ccccc3F)cc21	-21	-7	0	-2	13	17	·
COc1ccc(C(C(=O)NCC2CCCO2)N(C(=O)Cn2nnc3ccccc32)c2ccc(NC(C)=O)cc2)c(OC)c1 (stereo unspecified)	-15	18*	i	1	-5	-5	11
Cc1ccc(CN2C(=O)CSc3ccc(C(=O)NCCN4CCOCC4)cc32)cc1	-3	19*	0	0	-8	·	8
CC(C)CN(CCC(=O)O)CC(C)C	-25	14*	0	-1	-4	-1	-6
O=C(/C=C/c1cccs1)Nc1scc(-c2ccccc2)c1C(=O)O	-34	23*	2	17	6	-2	61*
CCOC(=O)N(NC(=O)C(O)(c1ccccc1)c1ccccc1)c1ccccc1	-39	-4	0	-1	-6	14	·
NC(=S)N=Nc1c(O)n(Cc2ccccc2)c2ccccc12	-36	5	0	0	-12	4	·
CCOC(=O)/C(=N\Nc1cccc(Cl)c1)Sc1nnc(-c2ccc(OC)cc2)n1C	-7	5	0	1	·	-5	·
Cn1c(C2CCCN(S(C)(=O)=O)C2)nn(CC(=O)NC2CCCCC2)c1=O (stereo unspecified)	·	·	·	·	-21	·	·
O=C(CN1CCSCC1)N1CCc2[nH]c3ccc(Br)cc3c2C1	·	22*	·	·	·	·	75*
COC(=O)c1sc2ccccc2c1NC(=O)c1ccc(S(=O)(=O)N2CC(C)CC(C)C2)cc1 (stereo unspecified)	-4	2	-3	-1	-3	0	·
CC(C)C(C(=O)NCc1ccccc1)N(CC1CCCO1)C(=O)CNS(=O)(=O)c1ccccc1 (stereo unspecified)	-5	6	-5	0	-15	5	·

Assay outcomes from PubChem.
